Source: PubChem BioAssay (NCI)
The panel holds about 83,000 compounds, 20% with a hit somewhere; the sample as a whole holds those more often.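 Plates (96-well) were seeded with cells, treated with compound at one concentration, and incubated for 48 hours before percent growth was determined.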 Activity calls are given as the source filed them. How the source made its calls: active means growth percent below 10; inactive means the rest.

Columns and labels:
Assay in all cases: NCI-60 one-dose screen, 48 h (100 = growth as untreated, 0 = no growth, -100 = all killed)
Conditions in all cases: 10 µM unless noted
[1] = tested on: SK-MEL-2 melanoma
[2] = tested on: EKVX NSCLC
[3] = tested on: SN12C renal
[4] = tested on: UO-31 renal
[5] = tested on: TK-10 renal
[6] = tested on: ACHN renal
[7] = tested on: CAKI-1 renal
[8] = tested on: A498 renal
[9] = tested on: MOLT-4 leukemia
[10] = tested on: SR leukemia
[11] = tested on: RPMI-8226 leukemia
[12] = tested on: OVCAR-8 ovarian
[13] = tested on: OVCAR-5 ovarian
[14] = tested on: OVCAR-4 ovarian
[15] = tested on: SK-OV-3 ovarian
[16] = tested on: IGROV1 ovarian
[17] = tested on: OVCAR-3 ovarian
[18] = tested on: HS 578T breast
[19] = tested on: NCI/ADR-RES ovarian
[20] = tested on: CCRF-CEM leukemia

Measured: growth

C=CCN1CCCC1=O
inactive: [1] 161% | [2] 96.8% | [3] 94.2% | [4] 101% | [5] 90.2% | [6] 109% | [7] 95.8% | [8] 91% | [9] 93.8% | [10] 90.2% | [11] 96.6% | [12] 110% | [13] 124% | [14] 94.8% | [15] 92.9% | [16] 114% | [17] 128% | [18] 109% | [19] 110%

c1ccc(Nc2ccccn2)nc1
inactive: [1] 95% | [2] 91.8% | [3] 96.8% | [4] 96.7% | [5] 99.4% | [6] 96% | [7] 95% | [8] 112% | [20] 90.9% | [11] 71.2% | [12] 100% | [13] 102% | [14] 100% | [16] 114% | [17] 108% | [18] 113% | [19] 112%

COCC(N)=O
inactive: [1] 95.9% | [2] 109% | [3] 108% | [4] 85.2% | [5] 102% | [6] 102% | [7] 104% | [8] 96.6% | [9] 98.5% | [10] 98.3% | [11] 103% | [12] 108% | [13] 101% | [14] 120% | [15] 105% | [16] 114% | [17] 106% | [18] 103% | [19] 111%

COc1ccc(-c2csc(NC(=O)Nc3nc(-c4ccc(OC)cc4)cs3)n2)cc1
inactive: [1] 116% | [2] 72.3% | [3] 93.6% | [4] 75.4% | [5] 99.8% | [6] 90.1% | [7] 81.5% | [8] 96.3% | [20] 76% | [11] 69.5% | [12] 70.3% | [14] 79% | [15] 116% | [16] 92.4% | [17] 81.9% | [18] 105% | [19] 79.2%

CCCCCCCCCCCCCCCCCCSC(=N)N
active: [10] -13.5%
inactive: [1] 97.6% | [2] 88.3% | [3] 65.6% | [4] 43.2% | [5] 65.5% | [6] 69.9% | [7] 79.4% | [8] 84.7% | [9] 26.2% | [11] 61.7% | [12] 86.9% | [13] 83.2% | [14] 76.1% | [15] 83.3% | [16] 70.5% | [17] 89.5% | [18] 100% | [19] 81%

CCOC(=O)Nc1nccs1
inactive: [1] 111% | [2] 99.4% | [3] 97.8% | [4] 88.1% | [5] 104% | [6] 104% | [7] 103% | [8] 99.9% | [9] 110% | [10] 110% | [11] 100% | [12] 104% | [13] 110% | [14] 109% | [15] 99.9% | [16] 97.2% | [17] 109% | [18] 98.7% | [19] 112%

Oc1cc(O)c2c(c1)O[C@H](c1ccc(O)c(O)c1)[C@@H](O)C2
inactive: [1] 106% | [2] 99.4% | [3] 102% | [4] 89.5% | [5] 106% | [6] 98% | [7] 99.4% | [8] 120% | [20] 94.4% | [12] 98% | [13] 100% | [15] 109% | [16] 103% | [18] 117% | [19] 101%

CN(C)c1ccc2nc3ccc(=[N+](C)C)cc-3oc2c1
active: [3] -39.7% | [9] 4.76% | [12] 8.48% | [13] -12.3% | [14] -76% | [16] 5.34% | [17] -10.6%
inactive: [1] 58.1% | [2] 29.8% | [4] 65.1% | [5] 70% | [6] 70.5% | [7] 70.3% | [8] 94.8% | [10] 60.3% | [11] 45.6% | [15] 61.3% | [18] 101% | [19] 66.3%

CC(c1ccccc1)N(C)C (centres undefined)
inactive: [1] 84% | [2] 122% | [3] 99.7% | [4] 71.4% | [5] 135% | [6] 109% | [7] 96.5% | [8] 139% | [9] 84.3% | [10] 67.3% | [11] 155% | [12] 117% | [13] 92.8% | [14] 77.3% | [15] 103% | [16] 152% | [17] 120% | [18] 153% | [19] 105%

C=CC(C)C(C)(C)O (centres undefined)
inactive: [1] 100% | [2] 105% | [3] 109% | [4] 87.2% | [5] 104% | [6] 106% | [7] 94.5% | [8] 91.4% | [9] 95.2% | [10] 97.6% | [11] 109% | [12] 108% | [13] 98.7% | [14] 113% | [15] 106% | [16] 102% | [17] 102% | [18] 96.3% | [19] 98.3%

O=C(CCCl)OCCOc1ccccc1
inactive: [1] 104% | [2] 109% | [3] 104% | [4] 88.5% | [5] 100% | [6] 106% | [7] 102% | [8] 89% | [9] 92.1% | [10] 94.5% | [11] 53.6% | [12] 102% | [13] 109% | [14] 102% | [15] 100% | [16] 104% | [17] 104% | [18] 98.8% | [19] 106%

O=C(O)c1c[nH]c2ccccc2c1=O
inactive: [1] 95.1% | [2] 103% | [3] 103% | [4] 90.6% | [5] 97.7% | [6] 102% | [7] 100% | [8] 127% | [9] 90% | [10] 99.9% | [11] 97.8% | [12] 108% | [13] 93.9% | [14] 93.4% | [15] 92.3% | [16] 99.2% | [17] 107% | [18] 112% | [19] 104%

CC(C)OCC(CCl)OC(=O)Nc1ccccc1 (centres undefined)
inactive: [1] 102% | [2] 104% | [3] 96.7% | [4] 80.9% | [5] 91.7% | [6] 105% | [7] 98.2% | [8] 103% | [9] 99.9% | [10] 117% | [11] 109% | [12] 97.9% | [13] 104% | [14] 101% | [15] 97.6% | [16] 105% | [17] 101% | [18] 114% | [19] 107%

Cc1ccc(Cc2ccc(C)cc2)cc1
inactive: [1] 99.6% | [2] 94.9% | [3] 110% | [4] 81.1% | [5] 107% | [6] 99.9% | [7] 99.8% | [8] 93.2% | [9] 97.2% | [10] 102% | [11] 106% | [12] 102% | [13] 99.1% | [14] 109% | [15] 97.2% | [16] 103% | [17] 116% | [18] 105% | [19] 108%

COc1cc(C(=O)O)c(O)c(C(C)(C)C)c1
inactive: [1] 106% | [2] 102% | [3] 103% | [4] 92.9% | [5] 105% | [6] 109% | [7] 102% | [8] 96.3% | [9] 98.1% | [10] 119% | [11] 106% | [12] 104% | [13] 99.2% | [14] 109% | [15] 103% | [16] 107% | [17] 104% | [18] 105% | [19] 106%

CCCCCCCCCc1ccc(OC(C)=O)cc1
inactive: [1] 101% | [2] 108% | [3] 99.6% | [4] 95.9% | [5] 96.3% | [6] 109% | [7] 103% | [8] 70.1% | [9] 108% | [10] 102% | [11] 91.8% | [12] 101% | [13] 105% | [14] 107% | [15] 119% | [16] 111% | [17] 108% | [18] 96.3% | [19] 119%

CC(=O)/C(C)=N\OC(=O)Nc1ccccc1
inactive: [1] 107% | [2] 95.6% | [3] 107% | [4] 80.8% | [5] 97.5% | [6] 101% | [7] 97.8% | [8] 101% | [9] 90.4% | [10] 106% | [11] 102% | [12] 106% | [13] 93.1% | [14] 97.7% | [15] 90.3% | [16] 103% | [17] 104% | [18] 107% | [19] 101%

CCC(=O)Oc1c(C)cc(O)c2ccccc12
inactive: [1] 90.4% | [2] 97% | [3] 93.3% | [4] 51.8% | [5] 132% | [6] 77.5% | [7] 95.1% | [8] 101% | [9] 64% | [10] 80.7% | [11] 54.6% | [12] 81.4% | [13] 105% | [14] 82.3% | [15] 104% | [16] 88.2% | [17] 72.6% | [18] 91.2% | [19] 85.2%
